The campaign covered roughly 4,400 compounds. About 390 (8.9%) showed an effect of 50% or more. What follows is part of a selection rich in strong results, with near analogues and random picks from the rest.
Test system: Trypanosoma brucei
Assay: DNDI: Inhibition of Human African Trypanosomiasis, SBRI 427, in vitro at 2 ug.mL-1
Type: functional

Structure (SMILES)	% inhibition [%]
Fc1cccc(-c2nc(CNC3C[C@H]4CC[C@@H]3C4)co2)c1 (some centres undefined)	-5
COC[C@H]1CCCN1Cc1coc(-c2ccc(C)cc2)n1	-9
CC1CC(C)CN(/C(=N\O)c2ccc(Oc3ccc4ccccc4c3)nc2)C1 (centres undefined)	-15
CCC(CC)N/C(=N\O)c1ccc(C)nc1Oc1ccc(F)c(Cl)c1	100
CC1(C)[C@H]2CC[C@@H](CNCc3coc(-c4ccc(F)cc4)n3)[C@@H]1C2	99
Cc1ccc(/C(=N/O)NCc2cccnc2)c(Oc2c(F)c(F)cc(F)c2F)n1	35
CCOc1ccccc1-c1nc(CN(CCC#N)C2CCCCC2)co1	-4
Brc1ccccc1-c1nc(CNC2CCc3ccccc32)co1 (centres undefined)	7
Cc1ccc(-c2nc(CN3CCC(N4CCCC4)CC3)co2)cc1	60
C=CCc1ccc(Oc2nc(C)ccc2/C(=N/O)NCc2ccc(OC)cc2)c(OC)c1	22
C[C@@H]1C(NCc2coc(-c3ccccc3Br)n2)C[C@H]2C[C@@H]1C2(C)C (some centres undefined)	100
CC1CCC(N/C(=N\O)c2cccnc2Oc2ccccc2OC(C)C)CC1 (centres undefined)	98
O/N=C(\NCC1CCCO1)c1ccc(Oc2ccc3oc4ccccc4c3c2)nc1 (centres undefined)	-8
Cc1cc(Oc2ccc(/C(=N/O)NCc3cc(F)cc(F)c3)cn2)cc(C(C)C)c1	17
CC1(C)[C@H]2CC[C@@H](CNCc3coc(-c4cccc5ccccc45)n3)[C@@H]1C2	73
Cc1ccc(/C(=N/O)NCCN2CCCC2)c(OCc2cccc(F)c2)n1	-12
CCOc1ccc(Oc2ccc(/C(N)=N/O)cn2)cc1	10
N/C(=N\O)c1ccc(Oc2ccc(Cl)cc2)nc1	15
COc1ccc(Oc2ncccc2/C(=N/O)NCc2ccccc2OC)cc1	94
Cc1ccc2cccc(Oc3cc(/C(=N/O)NC4CC(C)CC(C)(C)C4)ccn3)c2n1 (centres undefined)	10
CSc1ccc(Oc2ccc(/C(=N/O)NC3CC(C)CC(C)(C)C3)cn2)cc1 (centres undefined)	-8
O/N=C(\NCc1cccs1)c1cccnc1OCC1CCCCC1	-4
CCOc1ccccc1-c1nc(CNC2C[C@H]3CC[C@@H]2C3)co1 (some centres undefined)	28
COc1cc(C)ccc1Oc1nc(C)ccc1/C(=N/O)NC1CCCC1	-8
Cc1ccc(/C(=N/O)NC2CC2)c(Oc2cccc3cccnc23)n1	29
Cc1cccc(N2CCN(Cc3coc(-c4ccccc4F)n3)CC2C)c1 (centres undefined)	-21
CCN(CCC#N)Cc1coc(-c2ccc(Cl)cc2Cl)n1	8

Structure (SMILES)	% inhibition [%]
COc1ccc(-c2nc(Cn3nc(N)cc3C)co2)cc1	25
Cc1cc(C)cc(CN/C(=N\O)c2ccnc(Oc3cccc4ccc(C)nc34)c2)c1	18
COCC(C)N/C(=N\O)c1cccnc1Oc1ccc(F)cc1 (centres undefined)	13
CCCCCCC(C)NCc1coc(-c2cccc(C)c2)n1 (centres undefined)	0
COc1ccc(CCN(C)Cc2coc(-c3ccc(C(F)(F)F)cc3)n2)cc1OC	7
CCC(CC)N/C(=N\O)c1ccc(C)nc1Oc1ccc(C)cc1C	34
COc1cc(CN(C)Cc2coc(-c3ccccc3C)n2)cc(OC)c1OC	-15
O/N=C(\NCc1ccccc1)c1cccnc1OCc1ccccc1F	37
COc1cccc(OC)c1CNCc1coc(-c2ccc(C)cc2)n1	22
COc1ccc(-c2nc(CNc3cc(C(C)(C)C)nn3C)co2)cc1	7
Fc1cccc(-c2nc(CNc3cc[nH]n3)co2)c1	45
CN(/C(=N\O)c1cccnc1Oc1ccc(F)cc1Cl)C1CCCCC1	7
O/N=C(\NC1CCCC1)c1ccnc(Oc2ccc(F)c(F)c2)c1	101
CSc1ccc(Oc2nc(C)ccc2/C(=N/O)NC(C)C)cc1	-8
CN(Cc1coc(-c2ccco2)n1)C1CCCCC1	11
Oc1ccc(-c2nc(CNCc3ccccc3C(F)(F)F)co2)cc1	18
CCOc1ccc(Oc2cc(/C(=N/O)NCC3CCCCC3)ccn2)cc1	33
Cc1ccc(Oc2ncccc2/C(=N/O)NCc2ccco2)c2c1CCC2	-6
CCCCNCc1coc(-c2ccc(C(C)(C)C)cc2)n1	99
O/N=C(\NC1CCCCC1)c1ccc(Oc2cc(Cl)ccc2Cl)nc1	98
O/N=C(/c1ccnc(Oc2ccc(Cl)cc2)c1)N1CCCCC1	23
CCN(CC)CCNCc1coc(-c2cccc(C)c2)n1	26
CCOc1cccc(-c2nc(CNCc3cccc(OC)c3)co2)c1	-5
Cc1ccc(/C(=N/O)NCc2ccccn2)c(OCc2ccccn2)n1	-11
O/N=C(/c1ccc(Oc2cc(Cl)ccc2Cl)nc1)N1CCSCC1	-11
c1ccc(-c2nc(CN3CCC4CCCCC4C3)co2)cc1 (centres undefined)	37
Cc1ccccc1-c1nc(CNCc2ccccc2C(F)(F)F)co1	7

Structure (SMILES)	% inhibition [%]
N/C(=N\O)c1ccc(Oc2cccc3ccccc23)nc1	36
C#CCNCc1coc(-c2ccc(OC)cc2)n1	-25
CCN(Cc1coc(-c2ccccc2Cl)n1)c1ccc(C)cc1	-3
O/N=C(\NC1CCCCC1)c1cccnc1Oc1ccc2ccccc2c1	99
O/N=C(\NCc1ccccn1)c1cccnc1Oc1ccc2oc3ccccc3c2c1	7
O/N=C(/c1cccnc1Oc1ccccc1Cl)N1CCN(c2ccc(F)cc2)CC1	3
Cc1ccc(-c2nc(CN(C)C(C)(C)C)co2)cc1	22
CC(C)(C)COc1ncccc1/C(=N/O)NCC1CCCCC1	-1
COCC(C)N/C(=N\O)c1ccc(Oc2cc(Cl)ccc2Cl)nc1 (centres undefined)	23
CC(C)c1ccc(Oc2ncccc2/C(=N/O)NCc2c(F)cccc2F)cc1	100
Cc1ccc(/C(=N/O)N2C(C)CCCC2C)c(Oc2cccc(F)c2)n1 (centres undefined)	15
CN(/C(=N\O)c1ccc(Oc2cccc3ccccc23)nc1)C1CCCCC1	25
O/N=C(/c1ccnc(Oc2cccc3c2CCCC3)c1)N1CCSCC1	91
O/N=C(/c1ccc(Oc2cccc3c2CCCC3)nc1)N1CCN(c2ccc(F)cc2)CC1	26
O/N=C(/c1ccnc(Oc2ccc(Cl)cc2)c1)N1CC=CCC1	8
CCc1ccc(Oc2ncccc2/C(=N/O)N2CC(C)CC(C)C2)cc1 (centres undefined)	15
COc1cc(CNCc2coc(-c3ccccc3Br)n2)cc(OC)c1OC	-33
CCc1ccc(Oc2ncccc2/C(=N/O)NCc2ccccc2OC)cc1	99
O/N=C(\NC1CC1)c1ccc(Oc2ccc3oc4ccccc4c3c2)nc1	82
Cc1cc(C)cc(Oc2ccc(/C(=N/O)NC3CCc4ccccc43)cn2)c1 (centres undefined)	12
CC(C)(C)COc1ncccc1/C(=N/O)N1CCCc2ccccc21	100
O/N=C(/c1cccnc1OCc1cccc(F)c1)N1CCN(c2ccccc2)CC1	-1
COc1ccc(-c2nc(CN3CCN(C)CC3)co2)cc1	4
CC(C)c1cccc(Oc2cc(/C(=N/O)NC3CCc4ccccc43)ccn2)c1 (centres undefined)	4
COc1ccc(Oc2ncccc2/C(=N/O)NCc2ccccc2F)cc1	70

Reference: ChEMBL document CHEMBL1857833, “Screening and optimization of specific chemical series against human African Trypanosomiasis (HAT)”
